Reference: PubChem BioAssay (Tox21)
Values joined by “and” are separate entries in the source; they are usually repeats but may differ in a detail not shown here. Identical values can stand only once. Results filed as inconclusive are left out. Where a structure was tested more than once in an assay, its records may differ in their call. Active and inactive are the calls of the source. Calls come from the whole dose curve; as a rule, active = well fitted curve in the direction sought with a large enough effect in the repeat runs; inconclusive = weak or mixed curves; inactive = no such curve, though single readings can be large; an effect the other way counts as inactive or inconclusive.

assay: qHTS RealTime-Glo MT Cell Viability Assay in HEK293 cells - 40 hour (AID 1224874); details: RealTime-Glo luminescence; max response: hits give low values; note: nearly all actives have a fitted effect of over 50% in size; note: potency is the fitted concentration of half-maximal effect
Outline: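 Real-time viability in HEK293: signal arises when living cells convert a prosubstrate for NanoLuc in the medium, so luminescence tracks viable cell number. Compound (23 nL, DMSO) added 5 h post-seeding; kinetic reads at 0–40 h, 37 C.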
% is set by controls: 0 for no effect and ±100 for the full control effect.

| Compound | max response | Potency |
| --- | --- | --- |
| [N-]=[N+]=[N-] | -10.7% (inactive) and 2.12% (inactive) | – |
| CCc1cccc(C)c1N(C(=O)CCl)C(C)COC (stereo unspecified) | -0.256% (inactive) and -7.36% (inactive) | – |
| CC(C)C1(C)N=C(c2nc3ccccc3cc2C(=O)O)NC1=O (stereo unspecified) | 4.12% (inactive) and 2.1% (inactive) | – |
| C#CCN(C)[C@H](C)Cc1ccccc1 | 3.52% (inactive) and 3.78% (inactive) | – |
| CN1C(=O)CN=C(c2ccccc2)c2cc(Cl)ccc21 | -22% (inactive) | – |
| CC(Br)C(=O)O (stereo unspecified) | 0.901% (inactive) and -24.8% (inactive) | – |
| O=C1CCCN1 | 1.24% (inactive) and -5.73% (inactive) | – |
| CCC12COCN1COC2 | 1.37% (inactive) and 3.08% (inactive) | – |
| CC(C)=C[C@@H]1[C@@H](C(=O)OCc2coc(Cc3ccccc3)c2)C1(C)C | -1.11% (inactive) and 8.33% (inactive) | – |
| Cc1cc(-c2cc(C)c(N)c(C)c2)cc(C)c1N | -25.8% (inactive) and -12.6% (inactive) | – |
| c1ccc(-c2ccccc2)cc1 | -0.911% (inactive) and -11.7% (inactive) | – |
| Nc1ccc(Oc2ccc(N)cc2)cc1 | -6.06% (inactive) and -21.5% (inactive) | – |
| O=C(NC(=O)c1c(F)cccc1F)Nc1cc(Cl)c(OC(F)(F)C(F)C(F)(F)F)cc1Cl (stereo unspecified) | -33.5% (inactive) | – |
| COc1ccc2c3c1O[C@H]1[C@@H](O)C=C[C@H]4[C@@H](C2)N(C)CC[C@@]341 | 0.391% (inactive) | 24.2 µM (active) |
| Clc1ccc(Cl)cc1 | 6.61% (inactive) and 0.839% (inactive) | – |
| Cc1ccc(N)cc1Cl | -5.66% (inactive) and 1.08% (inactive) | – |
| O=c1n(Cl)c(=O)n(Cl)c(=O)n1Cl | 1.37% (inactive) and 3.54% (inactive) | – |
| O=c1ccc(=O)[nH][nH]1 | -2.89% (inactive) and -0.4% (inactive) | – |

| Compound | max response | Potency |
| --- | --- | --- |
| COP(N)(=O)SC (stereo unspecified) | -1.86% (inactive) and 15.3% (inactive) | – |
| CCOC(=O)c1ccccc1C(=O)OCC | 0.767% (inactive) and 3.18% (inactive) | – |
| C1CC2OC2CC1C1CO1 (stereo unspecified) | 9.84% (inactive) | – |
| CC(C)OC(=O)Nc1ccccc1 | 1.67% (inactive) and 0.253% (inactive) | – |
| CC(C#N)CCC#N (stereo unspecified) | 6.71% (inactive) and -8.28% (inactive) | – |
| O=NN1CCCC1 | -15.8% (inactive) and -5.95% (inactive) | – |
| O=Cc1cccc(Oc2ccccc2)c1 | -18.5% (inactive) and 0.95% (inactive) | – |
| CC(C)N1C(=O)c2ccccc2NS1(=O)=O | -5.03% (inactive) and 3.56% (inactive) | – |
| C#CC(C)(C)NC(=O)c1cc(Cl)cc(Cl)c1 | -9.66% (inactive) | – |
| COC(=O)c1ccccc1N | 1.4% (inactive) and 10.1% (inactive) | – |
| Cc1ccc(N)cc1N | 14.6% (inactive) | – |
| OCCN(CCO)CCO | -6.59% (inactive) and 8.79% (inactive) | – |
| CCCCCCCCCCCC#N | -12% (inactive) and 12.1% (inactive) | – |
| CN(C)CCO | -6.53% (inactive) and -6.4% (inactive) | – |
| Nc1c(Cl)c(Cl)nc(C(=O)O)c1Cl | 19.5% (inactive) and -5.11% (inactive) and 22.8% (inactive) | – |
| CC(C)(C)OOC(=O)c1ccccc1 | -10.9% (inactive) and 1.81% (inactive) | – |
| O=c1[nH]c(=O)[nH]c(=O)[nH]1 | 1.39% (inactive) and 0.958% (inactive) | – |

assay: A CellTox Green Cytotoxicity Assay to monitor cytotoxicity in HEK293 cells - 24 hour (AID 1224875); details: CellTox Green fluorescence; series mostly up to 76.8 µM; activity change: at the top concentration; note: nearly all actives have a fitted effect of over 45% in size
Outline: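 Cells (HEK293, 600/well) and dye reagent are dispensed together. After 5 h at 37 C, 23 nL compound is pinned in. Plates stay at 37 C for 40 h with fluorescence read at 0h, 8h, 16h, 24h, 32h and 40h.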

| Compound | Potency | activity change |
| --- | --- | --- |
| [N-]=[N+]=[N-] | inactive | – |
| CCc1cccc(C)c1N(C(=O)CCl)C(C)COC (stereo unspecified) | inactive | – |
| CC(C)C1(C)N=C(c2nc3ccccc3cc2C(=O)O)NC1=O (stereo unspecified) | inactive | – |
| C#CCN(C)[C@H](C)Cc1ccccc1 | inactive | – |
| CN1C(=O)CN=C(c2ccccc2)c2cc(Cl)ccc21 | inactive | – |
| CC(Br)C(=O)O (stereo unspecified) | inactive | – |
| O=C1CCCN1 | inactive | – |
| CCC12COCN1COC2 | inactive | – |
| CC(C)=C[C@@H]1[C@@H](C(=O)OCc2coc(Cc3ccccc3)c2)C1(C)C | inactive | – |
| Cc1cc(-c2cc(C)c(N)c(C)c2)cc(C)c1N | inactive | – |
| c1ccc(-c2ccccc2)cc1 | inactive | – |
| Nc1ccc(Oc2ccc(N)cc2)cc1 | inactive | – |
| O=C(NC(=O)c1c(F)cccc1F)Nc1cc(Cl)c(OC(F)(F)C(F)C(F)(F)F)cc1Cl (stereo unspecified) | inactive | – |
| O=[N+]([O-])c1ccc(Oc2ccc(Cl)cc2Cl)cc1 | inactive | – |
| COc1ccc2c3c1O[C@H]1[C@@H](O)C=C[C@H]4[C@@H](C2)N(C)CC[C@@]341 | inactive | – |
| Clc1ccc(Cl)cc1 | inactive | – |
| Cc1ccc(N)cc1Cl | inactive | – |
| O=c1n(Cl)c(=O)n(Cl)c(=O)n1Cl | inactive | – |

| Compound | Potency | activity change |
| --- | --- | --- |
| O=c1ccc(=O)[nH][nH]1 | inactive | – |
| COP(N)(=O)SC (stereo unspecified) | – | -8.87% (inactive) |
| CCOC(=O)c1ccccc1C(=O)OCC | inactive | – |
| C1CC2OC2CC1C1CO1 (stereo unspecified) | inactive | – |
| CC(C)OC(=O)Nc1ccccc1 | inactive | – |
| CC(C#N)CCC#N (stereo unspecified) | inactive | – |
| O=NN1CCCC1 | inactive | – |
| O=Cc1cccc(Oc2ccccc2)c1 | inactive | – |
| CC(C)N1C(=O)c2ccccc2NS1(=O)=O | inactive | – |
| C#CC(C)(C)NC(=O)c1cc(Cl)cc(Cl)c1 | inactive | – |
| COC(=O)c1ccccc1N | inactive | – |
| Cc1ccc(N)cc1N | inactive | – |
| OCCN(CCO)CCO | inactive | – |
| CN(C)CCO | inactive | – |
| Nc1c(Cl)c(Cl)nc(C(=O)O)c1Cl | inactive | – |
| CC(C)(C)OOC(=O)c1ccccc1 | inactive | – |
| O=c1[nH]c(=O)[nH]c(=O)[nH]1 | inactive | – |
